Six compounds from PubChem BioAssay (NCI) can be followed below.

What all share (experiment): NCI-60 one-dose screen, 48 h (100 = growth as untreated, 0 = no growth, -100 = all killed)
Details in all cases: 10 µM unless noted

In experiment [1] the test system is NCI-H23 lung.
Experiment [2] has as its system NCI-H226 lung.
Experiment [3] has as its system NCI-H322M lung.
Experiment [4] relates to HOP-62 NSCLC.
In experiment [5] the test system is NCI-H460 lung.
Experiment [6] deals with HOP-92 NSCLC.
For experiment [7], the system named is NCI-H522 lung.
In experiment [8] the test system is A549/ATCC NSCLC.
Experiment [9] concerns 786-0 renal.
Experiment [10] concerns COLO 205 colon.
Experiment [11] relates to DU-145 prostate.
Experiment [12] deals with K-562 leukemia.
Experiment [13] relates to MALME-3M melanoma.
Experiment [14] has as its system MDA-MB-231 breast.
In experiment [15] the test system is RXF 393 renal.
In experiment [16] the test system is SF-268 CNS.
Experiment [17] concerns SF-295 CNS.
For experiment [18], the system named is SF-539 CNS.
Experiment [19] deals with UACC-257 melanoma.
Experiment [20] has as its system M14 melanoma.

SMILES strings stand for the structures. “And” between values parts separate entries of the source, which are not always exact repeats. Equal values may be shown once. This is part of a sample that, as a whole, favours compounds with a hit. Of some 83,000 tested, about 20% had one in any assay.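 Interpretation: 100, growth as untreated; towards 0, rising growth inhibition; 0, no net growth; 0 to -100, cell death. Compounds scoring below 10 were considered active.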 The source made the active and inactive calls.

Take `CC(=O)c1cc2ccccc2o1`: the growth was 97.9% (inactive) in [1]; 107% (inactive) in experiment [2]; 110% (inactive) in [3]; 99.7% (inactive) in experiment [4]; 108% (inactive) in experiment [5]; 106% (inactive) in experiment [6]. In addition, the growth is 84.1% (inactive) in [7]; 104% (inactive) in experiment [8]; 94.1% (inactive) in experiment [9]; 114% (inactive) in [10]; 112% (inactive) in experiment [11]; 97.9% (inactive) in experiment [12]. Also, the growth in experiment [13] was 107% (inactive); in [14], 99.9% (inactive); in [15], 119% (inactive); in experiment [16] it was 106% (inactive); in experiment [17], 103% (inactive); in experiment [18], 89% (inactive). Further, the growth is 114% (inactive) in [19] and 99.5% (inactive) in [20].

In the case of `CC(C)(C)C1=CC(=O)C(C(C)(C)C)=CC1=O`, the growth in [1] was 84.3% (inactive) and 103% (inactive); in [2], 90.3% (inactive) and 102% (inactive); in experiment [3], 104% (inactive) and 102% (inactive); in experiment [4] it was 90.2% (inactive) and 97.8% (inactive); in [5], 99.7% (inactive); in [6], 83.8% (inactive) and 100% (inactive). Also, the growth in [7] was 82.5% (inactive) and 88.9% (inactive); in experiment [8], 98.5% (inactive) and 91% (inactive); in experiment [9], 93.3% (inactive) and 105% (inactive); in [10], 116% (inactive); in [11], 120% (inactive) and 98.9% (inactive); in experiment [12] it was 105% (inactive) and 107% (inactive). Also, the growth in [13] is 94.5% (inactive) and 107% (inactive); in experiment [14] it was 107% (inactive) and 109% (inactive); in experiment [15], 90.2% (inactive) and 105% (inactive); in experiment [16] it was 108% (inactive) and 94.3% (inactive); in experiment [17] it was 99.6% (inactive) and 104% (inactive); in [18], 87.3% (inactive) and 108% (inactive). In addition, the growth in experiment [19] is 90.5% (inactive) and 85% (inactive); in [20], 105% (inactive).

As for `CCCCNC(=O)c1ccccc1C`, the growth in experiment [1] was 90.4% (inactive); in experiment [2], 94.4% (inactive); in experiment [3], 89.4% (inactive); in [4], 91.1% (inactive); in experiment [5], 105% (inactive); in experiment [6], 96.3% (inactive). In addition, the growth in experiment [7] is 93.2% (inactive); in [8], 100% (inactive); in [9] it was 92.9% (inactive); in experiment [10], 98.3% (inactive); in experiment [11], 104% (inactive); in experiment [12] it was 103% (inactive). Further, the growth was 87.4% (inactive) in experiment [13]; 103% (inactive) in experiment [14]; 94.8% (inactive) in experiment [15]; 101% (inactive) in experiment [16]; 94.6% (inactive) in experiment [17]; 107% (inactive) in experiment [18]. Moreover, the growth is 100% (inactive) in [19] and 90.4% (inactive) in experiment [20].

Turning to `COC(=O)c1nc(=S)[nH]c(C(=O)OC)c1C(=O)c1ccccc1`, the growth in experiment [1] was 101% (inactive); in [2], 90.2% (inactive); in experiment [3], 106% (inactive); in experiment [4], 113% (inactive); in experiment [5] it was 114% (inactive); in experiment [6], 92% (inactive). Moreover, the growth was 103% (inactive) in experiment [7]; 112% (inactive) in experiment [8]; 120% (inactive) in experiment [9]; 119% (inactive) in [10]; 116% (inactive) in experiment [11]; 111% (inactive) in experiment [12]. In addition, the growth was 97.1% (inactive) in experiment [13]; 93.5% (inactive) in [14]; 99.2% (inactive) in [15]; 108% (inactive) in experiment [16]; 103% (inactive) in [17]; 87.8% (inactive) in experiment [18]. Also, the growth was 123% (inactive) in experiment [19] and 113% (inactive) in experiment [20].

Take `CC(C)(C)OC(=O)c1ccc(NCc2cc(O)ccc2O)cc1`: the growth was 59.5% (inactive) in experiment [1]; 9.37% (active) in [2]; 84.1% (inactive) in experiment [3]; 45.1% (inactive) in experiment [4]; 53.4% (inactive) in experiment [5]; 17.5% (inactive) in experiment [6]. Besides, the growth is -78.4% (active) in experiment [7]; 40.9% (inactive) in experiment [8]; -72.7% (active) in experiment [9]; 10.8% (inactive) in experiment [10]; 57% (inactive) in experiment [11]; 3.17% (active) in experiment [12]. Also, the growth is -40.2% (active) in experiment [13]; -38.2% (active) in [14]; -68.3% (active) in [15]; 16.5% (inactive) in [16]; 78.4% (inactive) in experiment [17]; -70.1% (active) in experiment [18]. For the same compound, the growth in experiment [19] was -6.29% (active); in [20], 44.5% (inactive).

Turning to `CN(C)C(=N)N=C(N)N`, the growth was 100% (inactive) and 120% (inactive) in experiment [1]; 110% (inactive) and 133% (inactive) in experiment [2]; 107% (inactive) and 154% (inactive) in [3]; 95.5% (inactive) and 99.5% (inactive) in experiment [4]; 113% (inactive) and 125% (inactive) in [5]; 114% (inactive) and 122% (inactive) in experiment [6]. Moreover, the growth is 64.1% (inactive) and 166% (inactive) in [7]; 99.8% (inactive) and 118% (inactive) in experiment [8]; 103% (inactive) and 101% (inactive) in experiment [9]; 135% (inactive) in experiment [10]; 120% (inactive) in experiment [11]; 130% (inactive) in [12]. For the same compound, the growth was 116% (inactive) and 269% (inactive) in experiment [13]; 95.8% (inactive) and 114% (inactive) in experiment [14]; 101% (inactive) and -7.3% (active) in experiment [15]; 99.9% (inactive) and 103% (inactive) in [16]; 113% (inactive) and 178% (inactive) in experiment [17]; 98.5% (inactive) and 109% (inactive) in experiment [18]. For the same compound, the growth is 108% (inactive) and -0.171% (active) in [19]; 99.2% (inactive) and 101% (inactive) in [20].
